From PubChem BioAssay
Cruzain noTriton: inhibitors of Trypanosoma cruzi cruzain without detergent; P25779; purified cruzain, Z-FR-AMC fluorescence, no detergent; Potency, µM, inactives show max response, negative = inhibition, hits mostly inhibitors; hit rate 2.3% among 200,000;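 also: plate controls were enzyme without inhibitor for no effect and buffer without enzyme for full effect; nearly all actives have a fitted effect of over 40% in size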
Target sequence (P25779 123-467 limits assumed): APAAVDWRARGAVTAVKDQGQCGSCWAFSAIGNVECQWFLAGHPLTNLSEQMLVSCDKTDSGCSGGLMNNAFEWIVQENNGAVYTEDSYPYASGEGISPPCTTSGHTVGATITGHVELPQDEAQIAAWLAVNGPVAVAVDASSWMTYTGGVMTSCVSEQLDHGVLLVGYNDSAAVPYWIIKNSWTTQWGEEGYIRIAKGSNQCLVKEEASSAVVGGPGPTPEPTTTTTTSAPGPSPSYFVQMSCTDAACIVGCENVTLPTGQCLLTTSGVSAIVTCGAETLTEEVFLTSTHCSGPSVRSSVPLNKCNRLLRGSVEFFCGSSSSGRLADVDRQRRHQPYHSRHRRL
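Purified cruzain at 1.5 nM, pre-incubated 15 min with compound at room temperature in 100 mM sodium acetate pH 5.5, 5 mM DTT, 0.00005% Triton X-100. Reaction started with 2 uM Z-FR-AMC; AMC fluorescence increase over 60 s gives rate.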
Cruzain inh Det: blocks cruzain activity in presence of Triton detergent | P25779 | hit rate 0.43% among 200,000 | purified cruzain, Z-FR-AMC fluorescence, 0.01% Triton | Potency, µM, for inactives: max response, negative = inhibition, most hits filed as inhibitors;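 also: plate controls were neutral wells for no effect and buffer without enzyme for full effect; nearly all actives have a fitted effect of over 40% in size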
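Detergent-containing run (0.01% Triton X-100) in acetate buffer pH 5.5 with 5 mM DTT: enzyme at 1.5 nM final, 15 min compound preincubation at room temperature, then 2 uM Z-FR-AMC substrate. Activity taken as 60 s fluorescence increase at 360/450 nm.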
NS1 function inh: influenza NS1 inhibition; Potency, µM (titrated, usually from 46.1 µM), for the others: top-dose activity, positive = more growth; hit rate 0.4% among 270,000; AID 2326; calls by dose curve; also: actives are rising curves; nearly all actives have a fitted effect of over 50% in size
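S. cerevisiae expressing influenza A NS1, grown in glucose, washed, then diluted 1:100 into pH 6.0 -URA galactose medium with 23 nl compound. Growth recovery read as OD600; NS1-free strain serves as control.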
* hit, by the source's call; ? = inconclusive; · = no result given. This is one part of a sample in which hits are shown more often than they occur. Unless noted, calls follow the shape of the dose curve; as a rule, active = well fitted curve in the direction sought with a large enough effect; inconclusive = small, poorly fitted or top-dose-only effect, or another doubt; inactive = no such curve, though single readings can be large; an effect the other way counts as inactive or inconclusive. Potency is read from the fitted curve at half-maximal effect.

SMILES	Cruzain noTriton	Cruzain inh Det	NS1 function inh
COc1ccc(NC(=O)C2=C(C)Nc3c(C(=O)Nc4ccc(C)cc4)cnn3C2c2cccc(Cl)c2)cc1 (stereo not drawn)	16µM*	-4%	·
CCOc1ccc(-c2cc(NC(=O)Nc3cccc(C(C)=O)c3)c(C(=O)OC)s2)cc1	20%	-2%	·
COc1ccc(O)c(/C=N/NC(=O)c2ccc(OCc3cccc(Br)c3)cc2)c1	7.9µM*	-4%	2%
O=C(Nc1ccc2oc(-c3ccc4ccccc4c3)nc2c1)c1cc(Cl)ccc1Cl	5µM*	-1%	·
CCOc1ccc(CCNC(=O)C2CCN(c3nnc(-n4cccc4)s3)CC2)cc1OCC	14%	-5%	9%
Cc1ccc(C)c(CN2C(=O)c3ccccc3S(=O)(=O)c3ccc(C(=O)N4CCc5ccccc54)cc32)c1	32µM*	-1%	·
CCOc1ccc(CNC(=O)CSc2nnc(C)c3c(C)n(-c4ccc(Cl)cc4)nc23)cc1	2%	-4%	·
Cc1cc(C)c2c(c1)/C(=N/NS(=O)(=O)c1ccccc1)CCC2	4%	-7%	6%
COC(=O)c1ccc2c(c1)c(C#Cc1ccccc1)c(-c1ccccc1)n2C	18µM*	-3%	·
NSc1nc(N)c2nc(-c3ccccc3)c(-c3ccccc3)nc2n1	·	·	19%
COc1ccc(NC(=O)CSc2ccc3c4c(cccc24)C(=O)c2ccccc2-3)cc1	13µM*	4%	?
Cc1ccc(S(=O)(=O)c2nc(-c3ccccc3F)oc2NCc2ccccc2)cc1	0%	-2%	·
O=C(Nc1ccccc1)Nc1nc(-c2ccc(Cl)cc2)cs1	16µM*	2%	-6%
Cc1ccc(S(=O)(=O)NCCc2nnc3ccc(SCc4cccc(F)c4)nn23)cc1	?	-6%	·
Cc1nn(Cc2ccc(Cl)cc2)c(C)c1NC(=O)CSc1nc2c(c(C(F)(F)F)n1)CCc1ccccc1-2	?	4%	23%
COc1ccc(C2=C(C)C(=O)N(Cc3ccc(C(=O)NCc4cccc(C)c4)cc3)S2(=O)=O)cc1	25µM*	-19%	·
CCn1c(=O)c2cc(C(=O)NCc3cc(OC)ccc3OC)sc2c2ccccc21	8%	0%	·
CC(/C=C/c1ccccc1)=N\Nc1nc(-c2ccccc2)cs1	25µM*	0%	22%
CC1=C(C(=O)Nc2ccc(C)cc2C)C(c2cccs2)n2nc(SCc3ccccc3Cl)nc2N1 (stereo not drawn)	-6%	-2%	·
Cc1cc(-c2nnc3sc(-c4ccc(Cl)cc4Cl)nn23)n[nH]1	-11%	8%	-3%
O=C(Cn1cnc2c(oc3ccccc32)c1=O)Nc1ccccc1C(F)(F)F	-24%	-9%	·
COCC(=O)NCCc1nc2ccccc2[nH]1	?	-11%	7%
Oc1nc(Nc2ccc(Cl)cc2Cl)sc1/C=C1\C=Nc2ccccc21	25µM*	-6%	13%
CCc1ccc(NS(=O)(=O)c2ccc3[nH]cc(C(=O)NCCc4ccccc4)c(=O)c3c2)cc1	7.9µM*	-1%	·
CCOc1ccc2[nH]c(=O)c(CN(CCO)Cc3nnnn3CCc3ccccc3)cc2c1	6%	-2%	-6%
SMILES	Cruzain noTriton	Cruzain inh Det	NS1 function inh
O=S(=O)(c1ccccc1C(F)(F)F)N1CCN(S(=O)(=O)c2ccccc2C(F)(F)F)CC1	20µM*	3%	1%
COc1ccc(-c2nc(-c3ccccc3)c(-c3cc([N+](=O)[O-])ccc3C)[nH]2)cc1O	7%	-4%	21%
O=C(c1cnn(-c2ccc(F)cc2)c1-n1cccc1)N1CCN(c2ccccc2)CC1	19%	-6%	·
CC(=O)c1ccc(NC(=O)c2ccc3c(c2)N(Cc2cccc(Cl)c2)C(=O)c2ccccc2S3(=O)=O)cc1	10µM*	-2%	·
CC(/C=N/NC(=O)Cc1cccs1)=C\c1ccccc1	-9%	-5%	-1%
COc1c(C=O)c(=O)[nH]c2c(OC)cccc12	-12%	4%	·
Cc1ccc(NS(=O)(=O)c2ccc(-c3cc(C)no3)cc2)c(Br)c1	-11%	-8%	·
COc1cc(OC)c(NC(=O)c2nnn(Cc3ccc(C)cc3)c2N)cc1Cl	-19%	-3%	·
CC(=O)Nc1cccc(Nc2nc3ccccc3n3c(C)nnc23)c1	3%	-8%	·
NS(=O)(=O)c1ccc(N/N=C/c2ccc(O)cc2O)c([N+](=O)[O-])c1	·	·	1%
C[C@](O)(c1ccccc1)c1nccc2ccccc12	-3%	3%	13%
CC1=C[N+](=O)c2ccccc2[N+]1=O	2%	-2%	0%
C=C(C(C)=O)C(O)c1ccc(C(F)(F)F)cc1 (stereo not drawn)	-5%	3%	·
CCc1ccccc1NC(=O)C1c2ccccc2Oc2ccccc21	25µM*	-2%	10%
Cc1cccc(C2=NN(c3ccc(Br)cc3)[C@@H](C(=O)N3CCOC3=O)[C@@H]2c2ccc(F)cc2)c1	18µM*	-14%	?
CCOC(=O)C1CCN(C(=O)c2ccc(OC)cc2OC)CC1	-28%	2%	-3%
O=C(c1ccco1)[C@@H]1[C@@H]2C(=O)N(c3ccc(F)cc3)C(=O)[C@@H]2[C@H]2C=Cc3ccccc3N21	25µM*	-6%	?
Cc1cc(NC(=O)c2ccc3c(c2)C(=O)N(C)C3=O)no1	10%	2%	-4%
O=C(c1ccco1)[C@@H]1[C@@H]2C(=O)N(c3ccc(F)cc3)C(=O)[C@@H]2C2c3ccccc3C=CN21 (stereo partly drawn)	-8%	-6%	6%
COc1cccc(/C=C/c2nc(C#N)c(NC3CCCCC3)o2)c1	4%	-5%	·
CCOC(=O)c1ccc(NC(=O)C2Cc3ccccc3C(=O)O2)cc1 (stereo not drawn)	-3%	-2%	·
C/C(=N\Nc1nc(-c2ccc(C)cc2C)cs1)c1cc2ccccc2oc1=O	?	-20%	?
CCC12CN3CC(C)(CN(C1)C3c1c[nH]c3ccccc13)C2=O (stereo not drawn)	8%	-1%	·
COc1ccc(C(=O)CC2(O)C(=O)N(Cc3ccccc3)c3ccc(Br)cc32)cc1 (stereo not drawn)	-10%	-9%	·
COc1ccc(NS(=O)(=O)c2cccc(C(=O)N/N=C/c3cn(-c4ccccc4)nc3-c3ccccc3)c2)cc1	·	·	7%
SMILES	Cruzain noTriton	Cruzain inh Det	NS1 function inh
O=C(O)C(Cc1ccccc1)N1C(=O)/C(=C/c2ccccc2)SC1=S (stereo not drawn)	0%	-13%	-5%
CSCCC(NC(=O)c1ccc(Cl)cc1)C(=O)OCC(=O)Nc1cc(Cl)ccc1C (stereo not drawn)	?	22µM*	-7%
CN(C)C(=O)c1ccc(-c2ccc3ncnc(NCc4ccccc4)c3c2)cc1	9%	-6%	·
CCC(C)c1ccc(OCCn2cc(/C=N/NC(=O)CSc3nnc(C)s3)c3ccccc32)cc1 (stereo not drawn)	4µM*	1%	4%
COc1ccccc1N1CCN(c2cc(=O)n(-c3ccc(Br)cc3)c(=O)[nH]2)CC1	?	2%	7%
CCOC(=O)C1=c2s/c(=C\c3cccnc3)c(=O)n2C(N)=C(C(=O)OC)C1c1cccnc1 (stereo not drawn)	14%	-8%	7%
O=C1CN(C(=O)CSc2nc3ccccc3n2CCc2ccccc2)c2ccccc2N1	-22%	-24%	-11%
COC(=O)c1sc2cccc(F)c2c1S(=O)(=O)Nc1ccc(N(C)C)cc1	-12%	-12%	·
COc1cccc(C(=O)Nc2ccc(-n3nncc3-c3ccc(Br)cc3)cc2)c1OC	-8%	-1%	·
COc1ccc(/C=C/C(=O)Nc2sc(Cc3ccccc3)c(C)c2C(N)=O)cc1	16µM*	-11%	3%
Cc1[nH]c2ccccc2c1/C=N/Nc1ccc([N+](=O)[O-])cc1S(=O)(=O)Nc1ccc(Cl)cc1	5µM*	5%	19%
OCc1ccccc1N=c1ssnc1Cl	25µM*	-3%	-1%
